24 compounds from PubChem BioAssay (EPA / NIEHS) can be followed below.

Holding throughout (conditions): mRNA level, 48 h; actives raise or lower the signal
Read-out in assay [1]: adenosine kinase (ADK) gene, ADK (gene 132)
The experiment in a line: LTEA_HepaRG_ADK: Life Technologies and Expression Analysis (LTEA) Assay for adenosine kinase (ADK) gene using HepaRG (AID 2283471). Put shortly: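 HepaRG (human liver), 48 h chemical exposure, 8-pt half-log series, top 100 uM, 0.5% DMSO vehicle. Readout: ADK mRNA by qRT-PCR vs housekeeping genes; bidirectional curve fit relative to DMSO baseline.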

Read-out in assay [2]: Alpha-fetoprotein (AFP) gene, AFP (gene 174)
The experiment in a line: LTEA_HepaRG_AFP: Life Technologies and Expression Analysis (LTEA) Assay for Alpha-fetoprotein (AFP) gene using HepaRG (AID 2283472). The method, boiled down: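 AFP transcript measured by TaqMan qRT-PCR with three housekeeping genes for normalization, after 48 h chemical treatment of HepaRG cells (top 100 uM, half-log steps, 0.5% DMSO). Gain or loss fitted against vehicle.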

Read-out in assay [3]: BCL2L11 (gene 10018)
The assay is described as follows: LTEA_HepaRG_BCL2L11: Life Technologies and Expression Analysis (LTEA) Assay for Bcl-2 (BCL2L11) gene using HepaRG (AID 2283473). The method, boiled down: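 Cells were plated, cultured 48 h, switched to serum-free induction medium, then dosed in duplicate for 48 h at eight half-log concentrations up to 100 uM. Lysates underwent RNA isolation and TaqMan qRT-PCR; gain or loss versus DMSO was fitted.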

Read-out in assay [4]: Apolipoprotein A-V (APOA5) gene, APOA5 (gene 116519)
The experiment in a line: LTEA_HepaRG_APOA5: Life Technologies and Expression Analysis (LTEA) Assay for Apolipoprotein A-V (APOA5) gene using HepaRG (AID 2283474). Put shortly: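 Human liver HepaRG cells are treated 48 h with test chemicals (100 uM top, half-log dilutions, 0.5% DMSO). APOA5 mRNA induction or loss is measured by qRT-PCR relative to vehicle.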

Read-out in assay [5]: Apoptosis regulator Bcl-2 (Homo sapiens) (UniProt P10415)
The assay is described as follows: LTEA_HepaRG_BCL2: Life Technologies and Expression Analysis (LTEA) Assay for Bcl-2 gene using HepaRG (AID 2283475). Put shortly:
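qRT-PCR of BCL2 transcript, normalized to three housekeeping genes (ACTB, GAPDH, POLR2A), after 48 h chemical exposure of HepaRG cells; concentrations top 100 uM with half-log dilutions, 0.5% DMSO vehicle, duplicates; changes up or down fitted relative to vehicle.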

Read-out in assay [6]: Bcl-2 (BID) gene, BID (gene 637)
The experiment in a line: LTEA_HepaRG_BID: Life Technologies and Expression Analysis (LTEA) Assay for Bcl-2 (BID) gene using HepaRG (AID 2283476). The method, boiled down:
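Duplicate 48 h treatments of HepaRG cells in serum-free induction medium spanned 100 uM downward in half-log steps, 0.5% DMSO. Transcript change quantified by qRT-PCR against three housekeeping genes, fitted up or down versus DMSO.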

Read-out in assay [7]: Cytochrome P450 (CYP24A1), CYP24A1 (gene 1591)
The assay is described as follows: LTEA_HepaRG_CYP24A1: Life Technologies and Expression Analysis (LTEA) Assay for Cytochrome P450 (CYP24A1) using HepaRG (AID 2283478). Put shortly:
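Human liver HepaRG cultures receive each chemical for 48 h across an eight-point half-log series topping at 100 uM in 0.5% DMSO. Induction or suppression of CYP24A1 mRNA is scored relative to vehicle after housekeeping-gene normalization.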

Read-out in assay [8]: cysteine-aspartic acid protease (CASP8), CASP8 (gene 841)
The experiment in a line: LTEA_HepaRG_CASP8: Life Technologies and Expression Analysis (LTEA) Assay for cysteine-aspartic acid protease (CASP8) using HepaRG (AID 2283480). The method, boiled down:
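Concentration-response in duplicate up to 100 uM (half-log steps, 0.5% DMSO) on differentiated HepaRG cultures for 48 h. Expression change of CASP8 mRNA is determined by TaqMan qRT-PCR with housekeeping-gene normalization.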

Read-out in assay [9]: Caspase-3 (Homo sapiens) (UniProt P42574)
The experiment in a line: LTEA_HepaRG_CASP3: Life Technologies and Expression Analysis (LTEA) Assay for cysteine-aspartic acid protease (CASP3) using HepaRG (AID 2283477). The method, boiled down: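 In HepaRG liver cells dosed for 48 h at up to 100 uM (eight-point, duplicate), CASP3 expression changes are scored by qRT-PCR. Activity is fitted in both directions with 0.5% DMSO as baseline.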

Read-out in assay [10]: Cytochrome P450 (CYP1A2), CYP1A2 (gene 1544)
The experiment in a line: LTEA_HepaRG_CYP1A2: Life Technologies and Expression Analysis (LTEA) Assay for Cytochrome P450 (CYP1A2) using HepaRG (AID 2283479). Put shortly:
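Assesses CYP1A2 mRNA in human HepaRG liver cells after 48 h chemical exposure at up to 100 uM. Values come from qRT-PCR with bidirectional curve fitting relative to DMSO.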

Several values for one entry are separate records, joined by “and”; a condition that tells them apart may be missing. Identical values can stand only once. The source holds several records for some structures; these can differ, active in one and inactive in another. Activity calls are given as the source filed them. The calls were made as follows: active = hit-call score of the fitted dose curve at least 0.9, where 1 is the maximum; inactive = score below 0.9.

Chain of Apoptosis regulator Bcl-2 (Homo sapiens) (P10415 whole entry, looked up): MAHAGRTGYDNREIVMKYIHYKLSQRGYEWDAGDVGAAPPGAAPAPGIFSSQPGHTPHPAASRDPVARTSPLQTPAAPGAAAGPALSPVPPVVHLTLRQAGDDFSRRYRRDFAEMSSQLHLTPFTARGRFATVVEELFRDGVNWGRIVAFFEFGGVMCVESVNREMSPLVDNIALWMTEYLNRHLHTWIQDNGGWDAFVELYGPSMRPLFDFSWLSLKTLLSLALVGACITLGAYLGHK
Chain of Caspase-3 (Homo sapiens) (P42574 whole entry, looked up): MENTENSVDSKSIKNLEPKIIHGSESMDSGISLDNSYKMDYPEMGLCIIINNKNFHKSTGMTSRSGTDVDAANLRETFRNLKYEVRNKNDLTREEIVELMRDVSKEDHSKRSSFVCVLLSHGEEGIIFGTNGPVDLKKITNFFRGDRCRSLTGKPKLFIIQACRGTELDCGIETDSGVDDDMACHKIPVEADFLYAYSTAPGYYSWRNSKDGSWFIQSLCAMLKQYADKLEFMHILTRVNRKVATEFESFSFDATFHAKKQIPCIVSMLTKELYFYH

A word on the AC50: it is the concentration giving half of the maximal activity seen. For the compound `COc1ccc(C(c2ccc(OC)cc2)C(Cl)(Cl)Cl)cc1`, the outcome in [1], in assay [3], in assay [6], in assay [7] and in [8] was inactive. The values for the AC50 in assay [2], in [4] and in assay [5] were 78.4 µM (active), 70.9 µM (active) and 86.3 µM (active), respectively.

Take `O=C(Nc1ccccc1)Nc1ccnc(Cl)c1`: the AC50 was 78.2 µM (active) in [1]; 25.2 µM (active) in assay [2]; 71.9 µM (active) in assay [4]; 69.8 µM (active) in [5]; 69.9 µM (active) in [9]. Moreover, the compound was classed as inactive in assay [3], in assay [6], in assay [7] and in assay [8].

Consider `CS/C(C)=N/OC(=O)N(C)SN(C)C(=O)O/N=C(\C)SC`, for which the call in assay [1], in [2], in assay [3], in [4], in assay [5] and in assay [6] was inactive. The call in assay [7], in assay [10] and in [8] was inactive.

Consider `CN(C)C(=S)SSC(=S)N(C)C`, for which the compound was called inactive in assay [1], in assay [2], in assay [3], in assay [4], in [5] and in [6]. For the same compound, the compound was called inactive in [9], in [7] and in assay [8].

Regarding `COC(=O)c1ccccc1C(=O)OC`, the compound was called inactive in [1], in assay [2], in [3], in [4], in [5] and in assay [6]. The compound was called inactive in assay [9], in assay [7] and in assay [8].

On to `CNC(=S)S`, for which the call in assay [1], in assay [2], in [3], in assay [4], in [5] and in [6] was inactive. Besides, the outcome in assay [7] and in assay [8] was inactive. For the same compound, the AC50 in [10] is 50 µM (active).

With `Fc1ccc(Oc2ccnc3cc(Cl)cc(Cl)c23)cc1`, the compound was classed as inactive in assay [1], in assay [3], in [4], in [5], in assay [6] and in assay [9]. In addition, the compound was called inactive in [7] and in assay [8]. Further, the AC50 in assay [2] was 89 µM (active); in assay [10], 14.1 µM (active).

In the case of `COP(N)(=O)SC` (stereo not given), the compound was called inactive in assay [1], in assay [2], in assay [3], in assay [4], in assay [5] and in assay [6]. Moreover, the compound was classed as inactive in [9], in [7], in assay [10] and in assay [8].

As for `CCCCOC(=O)c1ccccc1C(=O)OCCCC`, the call in assay [1], in [2], in assay [3], in [4], in assay [5] and in [6] was inactive. The compound was called inactive in [7] and in [8].

With `CC(Oc1ccc(Cl)cc1Cl)C(=O)O` (stereo not given), the result in [1], in assay [2], in [3], in assay [4], in assay [5] and in assay [6] was inactive. The outcome in assay [7], in assay [10] and in [8] was inactive.

Regarding `N#Cc1cc(Br)c(O)c(Br)c1`, the concentration at half-maximal activity (AC50) in assay [1] was 6.14 µM (active); in assay [2], 13.9 µM (active); in assay [3], 10.4 µM (active); in assay [4] it was 21.2 µM (active); in assay [5], 10 µM (active); in assay [9], 7.76 µM (active). Moreover, the AC50 was 12.9 µM (active) in [10] and 23.6 µM (active) in assay [8]. Further, the call in [6] and in [7] was inactive.

In the case of `COc1nc(NC(C)C)nc(NC(C)C)n1`, the outcome in assay [1], in assay [2], in [3], in [4], in assay [5] and in assay [6] was inactive. Further, the call in assay [7] and in [8] was inactive. Also, the AC50 in assay [10] was 44.9 µM (active).

As for `CCCN(CCC)c1c([N+](=O)[O-])cc(S(N)(=O)=O)cc1[N+](=O)[O-]`, the AC50 in assay [1] is 80.6 µM (active); in assay [2] it was 15.8 µM (active); in assay [3], 95.3 µM (active) and 84.3 µM (active); in assay [8], 83.3 µM (active) and 79.5 µM (active). The compound was classed as inactive in [1], in assay [2], in assay [3], in assay [4], in assay [5] and in assay [6]. Besides, the call in assay [7] and in [8] was inactive.

Turning to `COC(=O)C(C)Oc1ccc(Oc2ccc(Cl)cc2Cl)cc1` (stereo not given), the call in assay [1], in [3], in assay [4], in assay [6], in [7] and in [10] was inactive. Also, the compound was classed as inactive in assay [8]. The values for the AC50 in assay [2] and in assay [5] were 79.6 µM (active) and 50 µM (active), respectively.

In the case of `COc1cnc(OC)n2nc(NS(=O)(=O)c3c(OCC(F)F)cccc3C(F)(F)F)nc12`, the outcome in [1], in assay [3], in assay [4], in [5], in assay [6] and in assay [7] was inactive. Moreover, the compound was classed as inactive in assay [10] and in [8]. The half-maximal activity concentration (AC50) in assay [2] was 50 µM (active).

Turning to `O=C(O)c1nc(Cl)ccc1Cl`, the result in assay [1], in assay [2], in assay [3], in [4], in assay [5] and in assay [6] was inactive. The compound was called inactive in [9], in assay [7] and in [8].

Take `CC(C)C1(C)N=C(c2nc3ccccc3cc2C(=O)O)NC1=O` (stereo not given): the result in assay [1], in assay [2], in assay [3], in assay [4], in [5] and in assay [6] was inactive. In addition, the compound was called inactive in [7] and in assay [8]. For the same compound, the concentration at half-maximal activity (AC50) in assay [10] was 28.7 µM (active).

`Oc1ccccc1-c1ccccc1`: the compound was called inactive in [1], in assay [2], in [3], in assay [4], in assay [5] and in [6]. For the same compound, the compound was classed as inactive in assay [9], in [7] and in assay [8].

`N#CC(CCc1ccc(Cl)cc1)(Cn1cncn1)c1ccccc1` (stereo not given): the result in assay [1], in [3], in [6], in assay [9], in [7] and in [8] was inactive. Moreover, the AC50 is 15.8 µM (active) in assay [2], 50 µM (active) in [4] and 66.7 µM (active) in assay [5].

As for `CCOC(=O)C(Cl)Cc1cc(-n2nc(C)n(C(F)F)c2=O)c(F)cc1Cl` (stereo not given), the call in assay [1], in assay [2], in assay [3], in assay [4], in [5] and in assay [6] was inactive. Moreover, the call in assay [7], in assay [10] and in assay [8] was inactive.

Take `C=CCC1=C(C)C(OC(=O)C2C(C=C(C)C)C2(C)C)CC1=O` (stereo not given): the compound was called inactive in assay [1], in assay [3], in [4], in assay [5], in [6] and in assay [7]. Besides, the compound was called inactive in [10] and in assay [8]. In addition, the concentration at half-maximal activity (AC50) in assay [2] is 90.3 µM (active) and 79.8 µM (active) and 66.3 µM (active); in assay [4], 0.000839 µM (active).

With `CCc1nn(C)c(C(=O)NCc2ccc(C(C)(C)C)cc2)c1Cl`, the AC50 in assay [1] was 35.8 µM (active); in [2] it was 0.965 µM (active); in assay [3] it was 0.636 µM (active); in [4], 0.5 µM (active); in [5], 0.822 µM (active); in assay [6] it was 50 µM (active). For the same compound, the AC50 in [8] was 35.8 µM (active). In addition, in assay [7], the compound was classed as inactive.

In the case of `Cc1c(F)c(F)c(COC(=O)C2C(/C=C(\Cl)C(F)(F)F)C2(C)C)c(F)c1F` (stereo not given), the call in [1], in assay [2], in [3], in assay [4], in [5] and in assay [6] was inactive. In addition, the compound was classed as inactive in [9], in assay [7] and in [8].

For `CNC(=O)ON=CC(C)(C)SC`, the call in assay [1], in [2], in assay [3], in [4], in assay [5] and in assay [6] was inactive. For the same compound, the compound was classed as inactive in assay [9], in assay [7] and in assay [8].
